16 compounds from ChEMBL document CHEMBL1961873, “Compounds: GSK PKIS; Assays: Nanosyn kinase panel” (2012) can be followed below.

In assay [1] the target is Serine/threonine-protein kinase PAK 6 (Homo sapiens) (UniProt Q9NQU5). Particulars: at 1 µM.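 Note: values are mean percent inhibition of PAK6 kinase.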
For assay [2], the system named is Tyrosine-protein kinase ABL1 (Homo sapiens), P00519 [E255K]. Particulars: at 0.1 µM.
The test system is the same in assay [3]. The conditions noted are these: at 1 µM.
For assay [4], the system named is Tyrosine-protein kinase ABL1 (Homo sapiens), P00519 [H396P]. The conditions noted are these: at 0.1 µM.
Assay [5] shares this test system. Particulars: at 1 µM.
Assay [6] has as its system Tyrosine-protein kinase ABL1 (Homo sapiens), P00519 [M351T]. Particulars: at 0.1 µM.
Assay [7] shares this test system. The conditions noted are these: at 1 µM.
The subject of assay [8] is Tyrosine-protein kinase ABL1 (Homo sapiens), P00519 [Q252H]. Particulars: at 0.1 µM.
The test system is the same in assay [9]. The conditions noted are these: at 1 µM.
In assay [10] the test system is Tyrosine-protein kinase ABL1 (Homo sapiens), P00519 [T315I]. The conditions noted are these: at 0.1 µM.

“And” between values parts separate entries of the source, which are not always exact repeats. Identical values can stand only once.

Usually inhibition stands for the drop in the measured response relative to a control, in per cent.

Serine/threonine-protein kinase PAK 6 (Homo sapiens), sequence (Q9NQU5 whole entry, looked up): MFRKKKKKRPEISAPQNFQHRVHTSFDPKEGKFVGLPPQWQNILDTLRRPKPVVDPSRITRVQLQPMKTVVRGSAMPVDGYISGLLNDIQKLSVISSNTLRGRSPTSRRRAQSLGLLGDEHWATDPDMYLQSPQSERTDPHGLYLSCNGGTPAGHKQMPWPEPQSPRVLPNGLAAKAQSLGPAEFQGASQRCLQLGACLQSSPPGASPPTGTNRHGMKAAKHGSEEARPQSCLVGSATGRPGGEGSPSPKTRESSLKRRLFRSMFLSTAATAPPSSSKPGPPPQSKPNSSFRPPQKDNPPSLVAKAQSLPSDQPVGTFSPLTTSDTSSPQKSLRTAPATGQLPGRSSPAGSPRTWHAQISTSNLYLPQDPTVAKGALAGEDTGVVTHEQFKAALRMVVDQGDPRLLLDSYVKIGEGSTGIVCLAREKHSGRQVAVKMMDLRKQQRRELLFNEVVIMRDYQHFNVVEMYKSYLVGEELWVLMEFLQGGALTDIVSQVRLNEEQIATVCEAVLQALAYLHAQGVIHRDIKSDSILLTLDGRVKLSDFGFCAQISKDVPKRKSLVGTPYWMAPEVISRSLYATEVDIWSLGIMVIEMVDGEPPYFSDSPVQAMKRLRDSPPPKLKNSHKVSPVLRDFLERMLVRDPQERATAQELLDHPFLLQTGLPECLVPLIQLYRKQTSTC

In the case of `COC(=O)Nc1nc2ccc(Oc3ccc(NC(=O)Nc4cc(C(F)(F)F)ccc4F)cc3)cc2s1`, the inhibition is -8.13% in assay [1]; 17.2% in assay [2]; 66.8% in [3]; 65.9% in assay [4]; 92.3% in [5]; 76.6% in assay [6]. Besides, the inhibition in assay [7] stood at 93.3%; in assay [8], 75.1%; in assay [9] it was 91.4%; in assay [10], 78.8%.
As for `Fc1cccc(COc2ccc(Nc3ncncc3C#Cc3ccccc3)cc2Cl)c1`, the inhibition in [1] was -8.4%; in assay [2], 3.27%; in assay [3], 5.06%; in assay [4], 3.58%; in [5], 4.02%; in [6] it was 0.94%. The inhibition in assay [7] turned out to be 5.32%; in assay [8] it was 4.91%; in assay [9], 3.96%; in [10], 4.11%.
In the case of `Nc1ncnc2occ(-c3ccc(NC(=O)Nc4cc(C(F)(F)F)ccc4F)cc3)c12`, the inhibition in [1] is 0.09% and -8.17%; in assay [2], 5.05% and 2.1%; in assay [3], 33.4% and 18.4%; in assay [4], 24.2% and 11.5%; in [5] it was 73.1% and 58.4%; in assay [6], 56.4% and 49.1%. Besides, the inhibition in assay [7] was 84.6% and 76.3%; in assay [8], 55.7% and 45.2%; in assay [9], 79.1% and 74%; in [10] it was 53.6% and 39.2%.
On to `c1ccc(-c2n[nH]cc2-c2ccnc(-c3ccc(OCCn4ccnc4)cc3)c2)nc1`, for which the inhibition in assay [1] is -6.97%; in assay [2] it was 23.1%; in assay [3] it was 71.2%; in assay [4], 46.9%; in [5], 88.1%; in [6], 43.8%. The inhibition in assay [7] is 87.2%; in assay [8], 25.9%; in assay [9], 73.4%; in assay [10], 3%.
Regarding `CN1CCN(Cc2ccc(-c3cc4ncnc(Nc5ccc(OCc6cccc(F)c6)c(Cl)c5)c4s3)o2)CC1`, the inhibition in assay [1] was -4.15% and 3.43%; in assay [2], 2.21% and 2.71%; in [3], 7.15% and 8.4%; in assay [4] it was 4.73% and 6.21%; in [5] it was 14.3% and 18%; in assay [6] it was 1.3% and 4.75%. Further, the inhibition was 14.7% and 17.9% in assay [7]; 4.48% and 6.29% in [8]; 16.1% and 20.9% in [9]; 3.33% and 5.07% in assay [10].
On to `COc1cc2c(cc1Nc1nc(Nc3cccc(F)c3C(N)=O)c3cc[nH]c3n1)N(C(=O)CN1CCN(C(C)C)CC1)CC2`, for which the inhibition is -0.05% in assay [1]; -0.8% in [2]; -0.74% in assay [3]; -1.59% in [4]; 0.65% in assay [5]; -1.33% in [6]. Also, the inhibition in assay [7] was 2.97%; in assay [8], -0.13%; in assay [9], 3.8%; in [10], -0.82%.
As for `CCN1CCC(C(=O)Nc2n[nH]c3nnc(-c4cccc(F)c4F)cc23)CC1`, the inhibition is -6.98% in [1]; -0.54% in assay [2]; 0.15% in assay [3]; 0.08% in assay [4]; -0.56% in assay [5]; -0.54% in assay [6]. Also, the inhibition was -0.16% in assay [7], -1.28% in assay [8], -1.04% in assay [9] and 0.53% in assay [10].
With `COc1cc(N2CCN(C(C)C)CC2)ccc1Nc1nc(Nc2cccc3ncccc23)c2cc[nH]c2n1`, the inhibition in assay [1] was -4.19%; in [2], 0.09%; in [3] it was 0.59%; in [4], 2.17%; in [5], 3.86%; in assay [6], 2.31%. The inhibition in assay [7] is 3.99%; in assay [8], 1.61%; in assay [9] it was 3.51%; in [10], 1.61%.
Take `COc1c(C(N)=O)cc(-c2ccc(Cl)cc2)cc1-c1ccc(S(N)(=O)=O)cc1`: the inhibition is -4.53% in assay [1]; 2.38% in [2]; 3.7% in assay [3]; 3.77% in assay [4]; 5.78% in [5]; 1.02% in [6]. Besides, the inhibition in assay [7] is 1.14%; in [8] it was 3.13%; in assay [9] it was 5.89%; in assay [10] it was 3.24%.
With `CN1CCC(C(=O)Nc2n[nH]c3nc(-c4ccc(O)cc4)c(Br)cc23)CC1`, the inhibition in assay [1] is -4.52%; in assay [2], 2.77% and -0.12%; in [3] it was 13.4% and 6.5%; in [4], 4.9% and 3.81%; in assay [5], 15.7% and 13.9%; in [6] it was 1.55% and 2.92%. For the same compound, the inhibition in assay [7] is 13.9% and 9.89%; in assay [8], 3.16% and 3.78%; in assay [9], 17.1% and 15.7%; in assay [10], 2.49% and 2.76%.
In the case of `FC(F)(F)CNc1nccc(-c2cnn3ncccc23)n1`, the inhibition in assay [1] is -2.36%; in assay [2] it was 6.33%; in [3], 1.46%; in assay [4], 2.61%; in [5], 2.38%; in [6], 0.25%. The inhibition in [7] is 0.76%; in assay [8], 1.08%; in assay [9], 1.59%; in assay [10], 0.06%.
Take `NC(=O)c1ccc2c(-c3ccnc(NCCCO)n3)c(-c3ccc(F)cc3)nn2c1`: the inhibition is -5.05% in assay [1]; 4.7% in assay [2]; 7.28% in assay [3]; 6.27% in [4]; 8.34% in assay [5]; 3.9% in assay [6]. The inhibition in [7] came out at 10.1%; in [8], 5.67%; in assay [9], 10.2%; in [10], 2.91%.
For `N#Cc1ccc2c(-c3ccnc(NC4CC4)n3)c(-c3ccc(F)cc3)nn2c1`, the inhibition in [1] is -2.35%; in [2] it was -0.39%; in assay [3], 0.55%; in assay [4], -0.57%; in [5], 3.93%; in [6], -0.71%. For the same compound, the inhibition in [7] is 3.61%; in assay [8] it was 0.81%; in [9], 4.72%; in [10], -0.18%.
For the compound `CCCNc1cccc(-n2ncc3c(N/N=C/c4ccncc4)ncnc32)c1`, the inhibition was 2.09% in [1]; 27.1% in assay [2]; 77.2% in assay [3]; 37.5% in [4]; 86% in assay [5]; 36.8% in assay [6]. Besides, the inhibition in assay [7] was determined as 85.8%; in assay [8], 35.7%; in [9], 83.8%; in [10], 37.5%.
As to `COc1ccc2ncn(-c3cc(O[C@H](C)c4ccccc4C(F)(F)F)c(C(N)=O)s3)c2c1`, the inhibition is -8.65% in assay [1]; -0.4% in [2]; -1.92% in [3]; -0.02% in assay [4]; 2.03% in [5]; 0.8% in assay [6]. Further, the inhibition in assay [7] is 1.91%; in assay [8], -0.3%; in [9], 2.05%; in assay [10] it was 0.03%.
Consider `CN1CCC(n2cnc(-c3ccc(F)cc3)c2-c2ccnc(NCCO)n2)CC1`, for which the inhibition is -2.04% in assay [1]; 2.22% in assay [2]; 5.59% in assay [3]; 3.64% in assay [4]; 6.05% in assay [5]; 0.67% in assay [6]. The inhibition was 7.5% in [7], 5.69% in [8], 4.05% in assay [9] and 3.06% in [10].
